Data: PubChem BioAssay AID1566 (Sanford-Burnham Center for Chemical Genomics, 2009)
Out of some 290,000 compounds screened, about 1,800 (0.62%) were called active. Only a selection was taken, and actives are over-represented in it overall. Unmarked numbers belong to inactive results. Cut-off read from the data, not from the text of the source: active = inhibition above about 50%; inactive = the rest.

Test: inhibition of NOD2-driven NF-kB reporter – cell-based, luminescence, uHTS, HEK293 (AID 1566)
Conditions: HEK293 NOD2/NF-kB luciferase reporter, at 4 µM, hits give high values

| Compound | inhibition |
| --- | --- |
| CCCc1cc(=O)n2nc(N3CCC(C(=O)N4CCN(c5cccc(OC)c5)CC4)CC3)sc2n1 | 40.5% |
| Cc1cc(C(=O)CSc2nncn2C)c(C)n1-c1ccccc1 | -52.4% |
| O=C(CN1CCN(C(c2ccccc2)c2ccccc2)CC1)Nc1ccc(N2CCOCC2)cc1 | 6.9% |
| CCc1c(C)nc2c(Br)cccc2c1SCCC#N | 10.1% |
| O=C1CCCN2N=C(SCC(=O)N3CCCCC3)SC2=N1 | 5.8% |
| COCCn1c(C)cc(C2=NNC(=Nc3ccccc3F)SC2)c1C | 61.6% (active) |
| COc1ccc(Cl)cc1NC(=O)COc1ccc(S(=O)(=O)N2CCOCC2)cc1C | 11.3% |
| O=C(COC(=O)C12CC3CC(CC(C3)C1)C2)Nc1nccs1 | 33.4% |
| CC(=O)CCSc1ncnc2sc(-c3ccccc3)cc12 | -124% |
| CCN1C(=C2C(=O)c3ccccc3C2=O)C=Cc2ccccc21 | 2.2% |
| O=C(CSc1ccc(-c2ccc(Cl)cc2)nn1)N1CCCc2ccccc21 | -10.9% |
| CCN(CC)c1ccc(S(=O)(=O)N2CCOCC2)cc1NC(=O)CN1CCN(Cc2ccccc2)CC1 | -7.9% |
| COc1ccc(OC(=O)Nc2ccccc2)cc1 | -3.6% |
| C[C@]12CCC3C(CC[C@H]4CC(O)CC[C@]34C)C1CC/C2=N/O (stereo not given in full) | 26.5% |
| CS(=O)(=O)Nc1ccccc1C(=O)NCCSCc1ccccc1 | -4.8% |
| Cc1cc2oc3c(c(=O)c2cc1C)C(c1ccc(C(C)C)cc1)N(CCCN1CCOCC1)C3=O (stereo not given) | 0.6% |
| COc1ccc(C(=O)N/N=C/c2c(CO)cnc(C)c2O)cc1 | -27.8% |
| COc1ccc(NC(=O)c2ccc(NCC3CCCO3)c([N+](=O)[O-])c2)cc1 (stereo not given) | 13.3% |
| Cc1ccc(NC(=O)Nc2cnc3ccccc3c2)cc1 | -175% |
| Cc1[nH]c2ccc(C(=O)N3CCCCC3)cc2c1C | -56% |
| CCCc1cc(C(=O)Nc2ccc(C(=O)c3ccccc3)cc2)n(C)n1 | 54.7% (active) |
| CC(C)C(O)(c1ccccc1)C(CN1CCOCC1)c1ccccc1 (stereo not given) | 56.7% (active) |
| O=C(c1cc2ccccc2oc1=O)N1CCCCCCC1 | 9.4% |
| CCOC(=O)Cc1nnc2c(Nc3ccc(C)cc3)nc3nonc3n12 | -2.9% |
| COc1ccc(CC(=O)Nc2cccnc2)cc1 | -3% |

| Compound | inhibition |
| --- | --- |
| CN(C)S(=O)(=O)c1ccc(Nc2nc(C3CC3)nc3c2nnn3Cc2ccccc2Cl)cc1 | 58.7% (active) |
| O=C(NC1CCCCC1)C(c1ccc(F)cc1)N(Cc1cccs1)C(=O)CN1C(=O)c2ccccc2S1(=O)=O (stereo not given) | 13.4% |
| CC(=O)c1cccc(NC(=O)C2C3CCC(C3)C2C(=O)O)c1 (stereo not given) | 4.1% |
| O=C(CNc1ccc(F)cc1)N/N=C/c1c(O)ccc2ccccc12 | 53.5% (active) |
| CC(C)CNC(=O)COC(=O)c1c2c(nc3ccccc13)CCC2 | 6.3% |
| COc1ccc([N+](=O)[O-])c(S(=O)(=O)c2ccccc2)n1 | 29% |
| Cc1ccc(C23CC4CC(CC(NC(=O)NC(C)(C)CO)(C4)C2)C3)cc1 | -8.2% |
| O=C(O)COc1ccccc1/C=N/NC(=O)CSc1nc2ccccc2s1 | -0.7% |
| O=c1c2ccccc2cnn1CCOc1cccc(Br)c1 | -63.9% |
| S=C(Nc1cc(Cl)cc(Cl)c1)N1CCN(c2ccccn2)CC1 | 14.1% |
| Cc1cccc(-n2ncc3c(N(C)Cc4ccccc4)ncnc32)c1 | -120% |
| Cc1cccc(N2CCN(C(=O)C3CCCCC3)CC2)c1C | -34.8% |
| Cc1c(NC(=O)NCc2ccccc2)c(=O)n(-c2ccccc2)n1C | -6.6% |
| CCOC(=O)c1ccc(NC(=O)C2CCCO2)cc1 (stereo not given) | -21.8% |
| OCCC1CN(Cc2cccn2-c2ccccn2)CCN1C1CCCCC1 (stereo not given) | -19.4% |
| COC(=O)CNc1nc(C2CC2)nc2c1nnn2Cc1ccccc1Cl | 7.3% |
| Cc1ccc(NS(=O)(=O)c2cccc(C(=O)NNC(=O)c3cccn3C)c2)c(C)c1 | -2.3% |
| O=C1CCCN1CCC1CCN(C(=S)Nc2ccc(F)cc2)CC1 | 1.1% |
| O=S(=O)(NCc1ccccn1)c1cc(Cl)ccc1Cl | -6% |
| CC(=O)c1c(O)ccc2c(-c3ccccc3)cc(=O)oc12 | 13% |
| COc1ccc(C2NC(=O)NC(C)=C2[N+](=O)[O-])cc1OC (stereo not given) | 9.2% |
| CCOc1ccc(N(CC(=O)N2CCN(c3ccccc3OC)CC2)S(=O)(=O)c2ccc(F)cc2)cc1 | -13% |
| Cc1ccc(/C=C/C(=O)Nn2cnnc2)cc1 | 5% |
| CCn1cc([N+](=O)[O-])c(C(=O)Nc2nc(-c3ccc(C)c(C)c3)c(C)s2)n1 | 13% |
| O=C(c1ccccc1)N1CCN(CC(O)COc2cccc3ccccc23)CC1 (stereo not given) | -10% |
